# Hit rate of the full screen: of about 5,500 compounds, about 2,000 (36%) were called active. Inconclusive results (about 18%) are left out. Some of the results follow. Values without a mark were called inactive. Cut-off read from the data, not from the text of the source: active = normalized growth mostly below about 0.91 (no sharp cut-off); inconclusive = no clear call, values can overlap the other calls; inactive = mostly above about 0.92.
# Assay: chemical genetic growth profiling, strain panel (AID 1159580);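 note: tested at 20 µM; growth read once vehicle control cultures reached saturation at 30 °C; 1 = growth at the plate median or of vehicle wells; lower values mean less growth of the strain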
# Conditions: growth OD
smiles,measurement,setting,value
CC(=O)[C@H]1CCC2C3CC=C4C[C@@H](O)CC[C@]4(C)C3CC[C@@]21C (stereo partly specified),normalized growth,"S. cerevisiae deletion strains, locus YKL009W, strain mrt4, active compounds read low",0.856 (active)
same,normalized growth,"S. cerevisiae deletion strains, locus YKL068W, active compounds read low",1.01
same,normalized growth,"S. cerevisiae deletion strains, locus YKL085W, strain MDH1 (second series), active compounds read low",0.982
same,normalized growth,"S. cerevisiae deletion strains, locus YKL085W, strain MDH1, active compounds read low",0.982
same,normalized growth,"S. cerevisiae deletion strains, locus YKL160W, strain elf1, active compounds read low",0.944
same,normalized growth,"S. cerevisiae deletion strains, locus YKL190W, strain CNB1, active compounds read low",0.97
same,normalized growth,"S. cerevisiae deletion strains, locus YKR001C, strain vps1, active compounds read low",0.991
same,normalized growth,"S. cerevisiae deletion strains, locus YKR026C, strain gcn3, active compounds read low",1.01
same,normalized growth,"S. cerevisiae deletion strains, locus YKR091W, strain srl3, active compounds read low",1.01
same,normalized growth,"S. cerevisiae deletion strains, locus YLL001W, strain dnm1, active compounds read low",0.928
same,normalized growth,"S. cerevisiae deletion strains, locus YLL026W, active compounds read low",0.912 (active)
same,normalized growth,"S. cerevisiae deletion strains, locus YLL041C, strain sdh2, active compounds read low",0.999
same,normalized growth,"S. cerevisiae deletion strains, locus YLR027C, strain aat2, active compounds read low",0.926
same,normalized growth,"S. cerevisiae deletion strains, locus YLR039C, strain RIC1, active compounds read low",0.487 (active)
same,normalized growth,"S. cerevisiae deletion strains, locus YLR058C, strain SHM2, active compounds read low",0.995
same,normalized growth,"S. cerevisiae deletion strains, locus YLR102C, strain apc9, active compounds read low",1.03
same,normalized growth,"S. cerevisiae deletion strains, locus YLR113W, strain HOG1, active compounds read low",1.01
same,normalized growth,"S. cerevisiae deletion strains, locus YLR221C, strain rsa3, active compounds read low",0.923
same,normalized growth,"S. cerevisiae deletion strains, locus YLR258W, strain gsy2, active compounds read low",0.961
same,normalized growth,"S. cerevisiae deletion strains, locus YLR262C, strain YPT6 (second series), active compounds read low",0.456 (active)
same,normalized growth,"S. cerevisiae deletion strains, locus YLR262C, strain YPT6, active compounds read low",0.532 (active)
same,normalized growth,"S. cerevisiae deletion strains, locus YLR268W, strain sec22, active compounds read low",0.949
same,normalized growth,"S. cerevisiae deletion strains, locus YLR320W, strain mms22, active compounds read low",0.646 (active)
same,normalized growth,"S. cerevisiae deletion strains, locus YLR330W, strain CHS5, active compounds read low",1.02
same,normalized growth,"S. cerevisiae deletion strains, locus YLR342W, strain FKS1 (second series), active compounds read low",0.896
same,normalized growth,"S. cerevisiae deletion strains, locus YLR342W, strain FKS1, active compounds read low",0.915
same,normalized growth,"S. cerevisiae deletion strains, locus YLR357W, strain rsc2, active compounds read low",1.09
same,normalized growth,"S. cerevisiae deletion strains, locus YLR370C, strain arc18, active compounds read low",0.987
same,normalized growth,"S. cerevisiae deletion strains, locus YLR371W, strain rom2, active compounds read low",1.02
same,normalized growth,"S. cerevisiae deletion strains, locus YLR384C, strain iki3, active compounds read low",0.998
same,normalized growth,"S. cerevisiae deletion strains, locus YLR418C, strain cdc73, active compounds read low",0.791 (active)
same,normalized growth,"S. cerevisiae deletion strains, locus YML016C, strain PPZ1, active compounds read low",1
same,normalized growth,"S. cerevisiae deletion strains, locus YML032C, strain rad52, active compounds read low",0.952
same,normalized growth,"S. cerevisiae deletion strains, locus YML120C, strain ndi1, active compounds read low",0.934
same,normalized growth,"S. cerevisiae deletion strains, locus YML124C, strain tub3, active compounds read low",1.04
same,normalized growth,"S. cerevisiae deletion strains, locus YMR058W, strain fet3, active compounds read low",0.946
same,normalized growth,"S. cerevisiae deletion strains, locus YMR078C, strain ctf18, active compounds read low",1.01
same,normalized growth,"S. cerevisiae deletion strains, locus YMR125W, strain sto1, active compounds read low",0.988
same,normalized growth,"S. cerevisiae deletion strains, locus YMR129W, active compounds read low",0.985
same,normalized growth,"S. cerevisiae deletion strains, locus YMR205C, strain PFK2, active compounds read low",0.944
same,normalized growth,"S. cerevisiae deletion strains, locus YMR223W, strain ubp8, active compounds read low",0.964
same,normalized growth,"S. cerevisiae deletion strains, locus YMR231W, strain pep5, active compounds read low",1
same,normalized growth,"S. cerevisiae deletion strains, locus YMR263W, strain SAP30, active compounds read low",0.979
same,normalized growth,"S. cerevisiae deletion strains, locus YMR307W, strain GAS1, active compounds read low",1.19
same,normalized growth,"S. cerevisiae deletion strains, locus YNL067W, strain RPL9B, active compounds read low",0.935
same,normalized growth,"S. cerevisiae deletion strains, locus YNL071W, strain lat1, active compounds read low",0.716 (active)
same,normalized growth,"S. cerevisiae deletion strains, locus YNL128W, strain TEP1, active compounds read low",1.01
same,normalized growth,"S. cerevisiae deletion strains, locus YNL153C, strain GIM3, active compounds read low",0.948
same,normalized growth,"S. cerevisiae deletion strains, locus YNL183C, strain NPR1, active compounds read low",0.866
same,normalized growth,"S. cerevisiae deletion strains, locus YNL209W, strain ssb2, active compounds read low",0.983
same,normalized growth,"S. cerevisiae deletion strains, locus YNL233W, strain BNI4, active compounds read low",0.93
same,normalized growth,"S. cerevisiae deletion strains, locus YNL248C, strain rpa49, active compounds read low",0.899
same,normalized growth,"S. cerevisiae deletion strains, locus YNL250W, strain rad50, active compounds read low",1
same,normalized growth,"S. cerevisiae deletion strains, locus YNL271C, strain bni1, active compounds read low",1.02
same,normalized growth,"S. cerevisiae deletion strains, locus YNL298W, strain CLA4, active compounds read low",0.999
same,normalized growth,"S. cerevisiae deletion strains, locus YNL307C, strain MCK1, active compounds read low",0.649 (active)
same,normalized growth,"S. cerevisiae deletion strains, locus YNL322C, strain KRE1 (second series), active compounds read low",1.03
same,normalized growth,"S. cerevisiae deletion strains, locus YNL322C, strain KRE1, active compounds read low",1.01
same,normalized growth,"S. cerevisiae deletion strains, locus YNR049C, strain mso1, active compounds read low",1.01
same,normalized growth,"S. cerevisiae deletion strains, locus YNR052C, strain pop2, active compounds read low",0.992
same,normalized growth,"S. cerevisiae deletion strains, locus YOL006C, strain TOP1, active compounds read low",0.68
same,normalized growth,"S. cerevisiae deletion strains, locus YOL012C, strain htz1",1.1
same,normalized growth,"S. cerevisiae deletion strains, locus YOL147C, strain pex11, active compounds read low",1.02
same,normalized growth,"S. cerevisiae deletion strains, locus YOR001W, strain rrp6, active compounds read low",0.904
same,normalized growth,"S. cerevisiae deletion strains, locus YOR061W, strain CKA2, active compounds read low",0.991
same,normalized growth,"S. cerevisiae deletion strains, locus YOR069W, strain VPS5, active compounds read low",1.01
same,normalized growth,"S. cerevisiae deletion strains, locus YOR070C, strain gyp1, active compounds read low",0.956
same,normalized growth,"S. cerevisiae deletion strains, locus YOR080W, strain dia2, active compounds read low",0.986
same,normalized growth,"S. cerevisiae deletion strains, locus YOR083W, strain WHI5, active compounds read low",0.907
same,normalized growth,"S. cerevisiae deletion strains, locus YOR106W, strain vam3, active compounds read low",0.927
same,normalized growth,"S. cerevisiae deletion strains, locus YOR136W, strain idh2, active compounds read low",1.01
same,normalized growth,"S. cerevisiae deletion strains, locus YOR144C, strain elg1, active compounds read low",1.03
same,normalized growth,"S. cerevisiae deletion strains, locus YOR184W, strain ser1, active compounds read low",0.75 (active)
same,normalized growth,"S. cerevisiae deletion strains, locus YOR231W, strain MKK1, active compounds read low",0.958
same,normalized growth,"S. cerevisiae deletion strains, locus YOR265W, strain rbl2, active compounds read low",0.967
same,normalized growth,"S. cerevisiae deletion strains, locus YOR270C, strain vph1, active compounds read low",0.783
same,normalized growth,"S. cerevisiae deletion strains, locus YOR290C, strain snf2, active compounds read low",0.947
same,normalized growth,"S. cerevisiae deletion strains, locus YOR316C, strain cot1, active compounds read low",1.03
same,normalized growth,"S. cerevisiae deletion strains, locus YPL051W, strain arl3, active compounds read low",0.903 (active)
same,normalized growth,"S. cerevisiae deletion strains, locus YPL055C, strain LGE1, active compounds read low",0.869
same,normalized growth,"S. cerevisiae deletion strains, locus YPL078C, strain atp4, active compounds read low",0.898
same,normalized growth,"S. cerevisiae deletion strains, locus YPL106C, strain sse1, active compounds read low",1.16 [resistant] (active)
same,normalized growth,"S. cerevisiae deletion strains, locus YPL240C, strain hsp82, active compounds read low",1
same,normalized growth,"S. cerevisiae deletion strains, locus YPL241C, strain CIN2, active compounds read low",1
same,normalized growth,"S. cerevisiae deletion strains, locus YPL256C, strain CLN2, active compounds read low",1.02
same,normalized growth,"S. cerevisiae deletion strains, locus YPR119W, strain clb2, active compounds read low",1.02
same,normalized growth,"S. cerevisiae deletion strains, locus YPR141C, strain kar3, active compounds read low",1.05
same,normalized growth,"S. cerevisiae deletion strains, locus YPR163C, strain tif3, active compounds read low",1.02
same,normalized growth,"S. cerevisiae deletion strains, locus YPR167C, strain met16, active compounds read low",1.01
same,normalized growth,"S. cerevisiae deletion strains, strain wtn01, active compounds read low",0.948
same,normalized growth,"S. cerevisiae strains, strain wild type, active compounds read low",0.962

# From PubChem BioAssay AID1159580 (chemical genetic matrix, 2015)
